# Measured values published in PubChem BioAssay AID1565 (Sanford-Burnham Center for Chemical Genomics, 2009).
# The campaign covered roughly 290,000 compounds. About 3,200 (1.1%) were called active. For the sample, actives were picked, then their nearest neighbours and some compounds at random. Values without a mark were called inactive. Rule as the data show it: active = inhibition above about 60%; inactive = the rest.
# Molecular target: Phosphoethanolamine/phosphocholine phosphatase (Homo sapiens) (UniProt Q8TCT1)
# Sequence (Q8TCT1 whole entry, looked up): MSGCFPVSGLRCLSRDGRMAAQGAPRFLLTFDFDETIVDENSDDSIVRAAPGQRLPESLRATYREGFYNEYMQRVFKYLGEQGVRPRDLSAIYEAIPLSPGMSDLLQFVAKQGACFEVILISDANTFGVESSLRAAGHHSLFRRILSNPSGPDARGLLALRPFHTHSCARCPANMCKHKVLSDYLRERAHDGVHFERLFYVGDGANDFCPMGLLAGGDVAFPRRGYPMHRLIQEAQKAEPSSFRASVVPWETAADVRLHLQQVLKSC
# Assay: PubChem AID 1565
# Conditions: recombinant PHOSPHO1, absorbance phosphatase assay; at 13.3 µM; active compounds read high
row,Structure (SMILES),inhibition
1,CC1CCC(NC(=O)CN(C)S(=O)(=O)c2ccc3c(c2)c(=O)n(C)c(=O)n3C)CC1 (stereo not given),58.3%
2,O=C(c1cc2ccccc2s1)N1CCN(c2ccccn2)CC1,42.8%
3,CC(=O)c1cc(C#N)c(SCC(=O)Nc2nccs2)nc1C,28.8%
4,O=c1cc(Cl)c2ccccc2n1-c1ccccc1,19.9%
5,CCCCNC(=O)CSc1nc2ccc(NC(=O)CSc3nnc(N)s3)cc2s1,-25.6%
6,Cc1ccc(C)c(NC(=O)c2cc(-c3cc(C)cc(C)c3O)n[nH]2)c1,41.9%
7,O=C(Cn1nnc2ccccc2c1=O)NCc1ccc(Cl)cc1,62.9% (active)
8,C=CCn1c(SCc2c(C(=O)OC)sc(N)c2C(=O)OC)nnc1-c1ccc(Cl)cc1,60.1% (active)
9,COc1ccc(-n2nc(C(=O)NCC(=O)N3CCCCCC3)c3ccccc3c2=O)cc1Cl,36%
10,Cc1cccc(NC(=O)c2cccc(C(=O)Nc3cccc(C)c3C)n2)c1C,14.9%
11,CCOC(=O)c1c(N)sc(C(C)=O)c1C,33%
12,S=c1[nH]ccn1-c1ccc(Cl)cc1,-13%
13,O=C(Cn1c(NCCO)nc2ccccc21)c1ccc(Cl)cc1Cl,23.3%
14,Cc1nn(C)cc1C(=O)NNC(=S)Nc1ccc(Cl)cc1,97.7% (active)
15,O=C(NNC(=S)NC(=O)c1cn(-c2ccccc2)nc1-c1ccccc1)c1ccncc1,80.9% (active)
16,COc1cccc(C(=O)Nc2nnc(S(=O)(=O)N(C)c3ccccc3)s2)c1,41.2%
17,C=CCn1c(SCC(=O)Nc2nc3ccccc3s2)nnc1-c1ccccc1O,-17.5%
18,O=c1c2ccccc2nnn1CSc1nnnn1-c1ccccc1,8%
19,O=C(Nc1ccc(Cl)c(Cl)c1)N1CC=C(c2ccccc2)CC1,61.1% (active)
20,CCOC(=O)N1CCN(Cc2nc(Cc3cccc(C(F)(F)F)c3)no2)CC1,34.6%

row,Structure (SMILES),inhibition
1,N#Cc1ccc(S(=O)(=O)NCC(=O)OCC(=O)NCCc2ccccc2)cc1,28.7%
2,CC1CCCCC1NC(=O)/C(C#N)=C/C=C/c1ccccc1[N+](=O)[O-] (stereo not given),-11.2%
3,Cc1cc(-c2n[nH]c(=S)n2/N=C/c2ccco2)n[nH]1,-60%
4,CCOC(=O)CNC(=O)CSc1nnc(COc2ccc(Cl)cc2)n1CC,95.8% (active)
5,COc1ccc(C(=O)N2CCCN(C)CC2)c(OC)c1,-0.8%
6,COc1ccc2[nH]c(C(=O)N3CCN(C)CC3)c(C)c2c1,18.7%
7,CSc1ccc(S(=O)(=O)N2CCC(C(=O)NCCc3ccccc3)CC2)cc1,13.8%
8,CC1(C)NC(=O)N(CC(=O)Nc2cc(C(F)(F)F)cc(C(F)(F)F)c2)C1=O,24%
9,COc1ccc(CC(=O)N[C@@H](CCSC)c2nc3ccccc3[nH]2)cc1,12.4%
10,Cc1ccc(S(=O)Cc2ccc(C(=O)N3CCN(C4CCCCC4)CC3)o2)cc1 (stereo not given),26.1%
11,CCOc1ccc(NC(=O)CCCCCN2C(=O)[C@@H]3Cc4ccccc4CN3C2=O)cc1,6.8%
12,COC(=O)c1ccc(CN2CCCC(C(=O)Nc3cccc(-n4cnnn4)c3)C2)cc1 (stereo not given),22.6%
13,O=S1(=O)CCOC[C@H](CC2CCCCC2)N1Cc1ccc(F)cc1,4%
14,CC(C)C(C(=O)NCc1ccco1)N(CC1CCCO1)C(=O)CNS(=O)(=O)c1ccc(F)cc1 (stereo not given),46.2%
15,CCOc1ccc(/C=C2\SC(=S)N(NC(=O)c3ccncc3)C2=O)cc1OC,23.7%
16,CCOC(=O)c1ccc(NC(=O)CSc2nnc(COc3ccccc3OC)n2C)cc1,6.3%
17,O=C(CSc1cccc2cccnc12)N/N=C/c1cccnc1,-11.2%
18,O=C(CSc1nnc(Cc2ccccc2)n1-c1ccccc1)N1CCOCC1,-9.6%
19,Cc1ccc(CC2C(=O)N(c3ccc(F)cc3)C(=O)C2C)cc1 (stereo not given),-2.6%
20,Cn1c(=O)oc2cc(S(=O)(=O)NCCC(=O)NCc3ccccc3Cl)ccc21,75.4% (active)

row,Structure (SMILES),inhibition
1,CCn1c(SCC(=O)NCC2CCCO2)nc2cc(S(=O)(=O)N3CCCCC3)ccc21 (stereo not given),14.5%
2,CCOC(=O)CNC(=O)CSc1nnc(-c2cccc(OC)c2)n1CC,47.2%
3,COc1cc(NC(=O)C2CC(c3ccccc3O)=NO2)c(OC)cc1Cl (stereo not given),24.3%
4,CCCCCN(C(=O)CCC(=O)OCC(=O)NCc1ccc(OC)cc1)c1c(N)n(CCCC)c(=O)[nH]c1=O,36.6%
5,Cn1ccnc1SCC(=O)Nc1ccc2c(c1)OCCO2,19.8%
6,Cc1cc(C)c(SCCc2ccncc2)c(C)c1,24.1%
7,CCOc1cc(C(=S)N2CCOCC2)ccc1O,96.3% (active)
8,CSCC[C@H](NC(=O)N1CCn2c1nc1ccccc12)C(=O)NC1CCCCC1,35.5%
9,CCC(NC(=O)c1cc(COc2ccc(F)c(F)c2)on1)c1ccncc1 (stereo not given),21.8%
10,Cc1cccc(-n2c(N)c(C(=O)N3CCN(C)CC3)sc2=S)c1,83.6% (active)
11,COc1cccc(CNC(=O)c2nnn(CC(=O)Nc3cc(C)ccc3C)c2N)c1,37.5%
12,COc1ccc(CCNC(=O)C2CCCN2C(=O)Nc2ccccc2)cc1OC (stereo not given),23.5%
13,Oc1ccccc1-c1cc(-c2ccc(Cl)cc2)n[nH]1,19.7%
14,COc1ccc(-c2nnc(NC(=O)CS(=O)(=O)c3ccc(Cl)cc3)o2)c(OC)c1,46.9%
15,COc1cc(/C=N/n2c(C)n[nH]c2=S)ccc1OCc1ccccc1,69.1% (active)
16,Cn1c(SCC(=O)N2CCCC2)nnc1-c1cccs1,67.9% (active)
17,CCOC(=O)c1cc(C(=O)Nc2ccc(S(=O)(=O)Nc3ccc(OC)cc3)cc2)nn1C,28.7%
18,C=CCn1c(CSc2nc3ccccc3s2)nnc1SCC(=O)NCc1ccco1,89.7% (active)
19,O=C(OCCN1C(=O)c2ccccc2C1=O)Oc1ccccc1,22.3%
20,Oc1c(C(c2cccs2)N2CCN(c3ccc(F)cc3)CC2)sc2ncnn12 (stereo not given),19.3%
